# Experimental data as given in PubChem BioAssay.
# A number with no mark means an inactive call. The source made the active and inactive calls.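 Rule for the calls: active = z-score of at least 1.8 in each of two replicates, scored against plate mean and spread of sample wells; inactive = the rest.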
# Experiment: viability rescue of complex I mutant cybrids, primary screen, cell-based, galactose medium, ATP luminescence (AID 1645843);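 note: positive z means more ATP and so rescue of galactose-driven cybrid death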
# Conditions: complex I mutant cybrid cells, 72 h, active compounds read high
row,SMILES,z-score
1,CCCCn1cc(-c2cc(C(=O)N3CCCC3)c3cccc(C)c3n2)cn1,2.59 (active)
2,CC(=O)c1ccccc1-c1ccc2ccccc2n1,-0.515
3,Cc1nc(CN(C)C2CCN(c3ccc(-n4cccn4)cc3)CC2)cs1,0.655
4,Cc1ccc2c(C(=O)N3CCCC3)cc(-c3cnn(C(C)C)c3)nc2c1,-0.36
5,CC(C)n1cc(-c2cc(C(=O)N3CCC(C)(C)C3)c3ccc(F)cc3n2)cn1,0.14
6,Cc1cc(C(=O)N2CCCC(C)C2)c2ccc(C)c(C)c2n1 (stereo not given),-0.505
7,Cc1nsc(NC(=O)N2CCC(C(=O)N3CCCC3)CC2)n1,-0.375
8,CC(C)Cc1cn(C2CCN(C3Cc4ccccc4C3)CC2)nn1,-0.99
9,CCCc1noc(CN(C)C(=O)CCc2ccc(C)c(C)c2)n1,-0.575
10,O=C(C1CCCCCC1)N1CCC(n2cc(-c3ccccn3)nn2)CC1,-0.545
11,Cc1nn(C)c(C)c1-c1ccnc(N2CCC(C(=O)NCc3ccccn3)CC2)n1,1.16
12,Cc1ccc2c(C(=O)N3CCCC(C#N)C3)cc(-c3cnn(C(C)C)c3)nc2c1 (stereo not given),-0.52
13,NC(=O)NCc1cn(CC2CCN(C(=O)CC3CCCCCC3)CC2)nn1,-0.605
14,CCC(Nc1ncc(C)c(-c2cnn(C)c2)n1)c1nc2ccc(C)cc2[nH]1 (stereo not given),-0.955
15,Cc1ccc(C(=O)N2CCNC(=O)C2Cc2ccccc2)c(F)c1 (stereo not given),-0.535
16,COc1cc(N2CCN(Cc3ccc(F)cc3)C(=O)C2)ncn1,-0.36
17,CCCc1cn(CC2CCN(C(=O)[C@@H](N)[C@@H](C)CC)CC2)nn1,-0.24
18,COc1cccc(CN2CCN(C(=O)c3cc4cc(OC)ccc4[nH]3)CC2=O)c1,-0.41
19,OCCCCCNCC1(N2CCOCC2)CCCCCC1,-0.47
20,Cc1occc1C(=O)Nc1ccccc1C(=O)N(C)Cc1ccccn1,-0.21
21,CC(C)Cc1cn(C2CCN(C(=O)CC3CCCCCC3)CC2)nn1,2.74 (active)
22,O=c1c2sccc2ncn1Cc1nc2ccccc2[nH]1,0.03
23,CCC1(CC)CC1C(=O)N1CCC(n2cc(C3(O)CCCC3)nn2)CC1 (stereo not given),-0.565
24,O=C(Nc1cccc(-c2cscn2)c1)c1ccc2nccnc2c1,-0.95

row,SMILES,z-score
1,O=C(c1ccccc1-c1nn[nH]n1)N1CCc2[nH]cnc2C1c1ccccn1 (stereo not given),0.23
2,COc1ccc(C(=O)N2CCNC(=O)C2Cc2ccccc2)cc1F (stereo not given),-0.505
3,Cc1cn(CC(=O)Nc2cnn(C)n2)nc1-c1cccs1,0.735
4,COc1nccnc1-c1ccc2c(c1)OCO2,0.365
5,CCCCc1cn(C2CCN(C3CCCC(C)(C)C3)CC2)nn1 (stereo not given),-0.56
6,CCCC(C)CN(CC)C1CCS(=O)(=O)C1 (stereo not given),-0.55
7,Cn1cc(-c2ccccc2OC2(C(=O)O)CCSCC2)cn1,1.44
8,Cn1ncc(NC(=O)Cn2ccc(-c3ccccc3C(F)(F)F)n2)n1,1.12
9,c1nc(-c2ccc3c(c2)OCCO3)c2sccc2n1,0.225
10,Cc1nn(C)cc1-c1ccnc(N2CCCC(c3nc4c(C)cccc4[nH]3)C2)n1 (stereo not given),-1.2
11,Cc1cc(CN2CCNCC2)ccc1OC1(C(=O)O)CCSCC1,0.115
12,Cc1nsc(NC(=O)N2CCCN(c3ccc(F)cc3)CC2)n1,-0.27
13,Cc1ccccc1-c1cccc(N2CCC(N3CCN(C)C(C)C3)CC2)c1 (stereo not given),1.36
14,COC(C)(C)CCCC(C)CCN1CCC(n2cc(C(C)(C)N)nn2)CC1 (stereo not given),-0.52
15,Cc1ccc2nc(-c3cnc(CCC(C)C)nc3)c(C)c(C(=O)N(C)C)c2c1,-0.51
16,CCCOC1CCCN(C2CCN(c3ccc(F)c(F)c3)CC2)C1 (stereo not given),-0.725
17,Cc1cccc(CN(C)Cc2ccc(-c3nc(C(F)(F)F)c(C)c(=O)[nH]3)cc2)n1,0.78
18,CC(C)CN1CCN(c2ccc(C(F)(F)F)cn2)C(C)C1=O (stereo not given),-0.56
19,CC1(C)CCN(C(=O)c2cc(-c3cnc(C4CC4)nc3)nc3cc(F)ccc23)C1,-0.56
20,CN(CC1Cc2ccccc2O1)C(=O)Nc1nc(-c2ccccc2)ns1 (stereo not given),1.98
21,Cc1nn(C)c(C)c1-c1ccnc(N2CCC(c3ccccc3Cl)C2)n1 (stereo not given),-1.27
22,Nc1ncc(-c2ccc(Cl)cc2Cl)cn1,-0.065
23,Cc1cc(Cl)cc2c(=O)n(C(C)Cn3cccn3)cnc12 (stereo not given),-0.45
24,CC(CCN1CCC(Cn2cc(CCO)nn2)CC1)CC(C)(C)C (stereo not given),-0.27

row,SMILES,z-score
1,Cc1cc(NC(=O)Cn2c(C)nc(Cl)c2Cl)n(C2CCCCC2)n1,-0.41
2,CC(C)Cc1cn(C2CCN(C(=O)C3CCCCCC3)CC2)nn1,-0.435
3,CC(C)(O)c1cn(C2CCN(C(=O)C3CC34CCCC4)CC2)nn1 (stereo not given),-0.475
4,COC(=O)c1ccc(C(=O)N2CCNC(=O)C2Cc2ccccc2)cc1 (stereo not given),-0.49
5,CCC(CC)CN1CCC(NS(C)(=O)=O)CC1,-0.53
6,Cc1cccc(-n2cc(-c3ccn(CC(=O)Nc4ccnn4C)n3)cn2)c1,1.22
7,c1ccc(C(CCn2ccnc2)NC2CCCCCC2)cc1 (stereo not given),-0.47
8,Cc1ccn2cc(Cn3cnc4ccc(F)cc4c3=O)nc2c1,0.645
9,Cc1cc(CN[C@@H](C)C(N)=O)c(C)s1,0.04
10,CNCCCNC1CCN(c2ccc(-c3cccc(F)c3)cc2)CC1,-1.3
11,Cc1ccc(C)c(CNC(=O)Nc2nc(C)ns2)c1,0.47
12,CC(C)c1nc(Cn2cnc3ccsc3c2=O)cs1,-0.55
13,Cc1nnc2ccc3nnc(-c4cc(Cl)ccc4OC(C)C)n3n12,-0.5
14,CCC(CC)C(=O)N1CCC(n2cc(C(C)(C)O)nn2)CC1,0.875
15,CC1CCc2c(sc3ncn(Cc4noc(C(C)C)n4)c(=O)c23)C1 (stereo not given),-0.525
16,O=C1NCCN(C(=O)c2ccc(F)c(F)c2)C1Cc1ccccc1 (stereo not given),-0.495
17,CC(CCCC(C)(C)O)CCN1CCC(N(C)CCO)CC1 (stereo not given),-0.505
18,COc1cccc(CC(=O)NCc2ccc(Cl)s2)c1,-0.145
19,Cc1cc(NC(=O)Cn2ccc(-c3cccc(F)c3)n2)n(-c2ccccn2)n1,-0.96
20,Cc1nsc(NC(=O)N2CCC(N)CC2)n1,0.04
21,O=C(CCC1CC1)Nc1ccnn1C1CCCCC1,0.01
22,CCN(CC)C(=O)c1cc(-c2cnc(C(C)C)nc2)nc2c(C)cccc12,-1.09
